Measurements as given in PubChem BioAssay (Tox21).
Results filed as inconclusive are left out. Active and inactive are the calls of the source. Unless noted, calls follow the shape of the dose curve; as a rule, active = well fitted curve in the direction sought with a large enough effect in the repeat runs; inconclusive = weak or mixed curves; inactive = no such curve, though single readings can be large; an effect the other way counts as inactive or inconclusive.

What was measured:
[1] = molecular target: Thyrotropin-releasing hormone receptor (Homo sapiens) (UniProt P34981); experiment: qHTS assay to identify small molecule agonists of the thyrotropin-releasing hormone receptor (TRHR) signaling pathway (AID 1346891; calls by dose curve; also: potency is read from the fitted curve at half-maximal effect; as to activation: series mostly up to about 58 µM)
Sequence of Thyrotropin-releasing hormone receptor (Homo sapiens) (P34981 whole entry, looked up): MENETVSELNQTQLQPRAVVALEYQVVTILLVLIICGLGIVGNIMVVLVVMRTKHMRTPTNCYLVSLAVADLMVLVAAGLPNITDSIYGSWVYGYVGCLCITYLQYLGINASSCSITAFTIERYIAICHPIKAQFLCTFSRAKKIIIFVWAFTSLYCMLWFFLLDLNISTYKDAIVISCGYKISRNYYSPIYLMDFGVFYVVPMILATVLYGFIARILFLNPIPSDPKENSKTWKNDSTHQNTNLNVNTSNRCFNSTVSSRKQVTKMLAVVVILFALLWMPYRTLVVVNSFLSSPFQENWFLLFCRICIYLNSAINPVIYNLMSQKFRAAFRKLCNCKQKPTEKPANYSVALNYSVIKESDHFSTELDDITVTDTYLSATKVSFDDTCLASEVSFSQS
Procedure, shortened: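 Intracellular calcium rise, read as fluorescence every second for 3 min, served as the agonist signal in dye-loaded HEK293 cells expressing TRHR; each compound ran at 15 concentrations in triplicate.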

[2] = Human pregnane X receptor (PXR) small molecule agonists, qHTS cell viability counter screen (AID 1346977); also: nearly all actives have a fitted effect of over 50% in size; also: potency is read from the fitted curve at half-maximal effect
Procedure, shortened: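 PXR-Luc HepG2, 2,000 cells/well, 5% charcoal-stripped FBS; 5hr settle; cpd 24hr, 37C/5% CO2; CellTiter-Fluor at 23hr, read 1hr later (fluorescence).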

[3] = Caspase-3/7 induction in HepG2 cells by small molecules, qHTS assay (AID 1346978); also: nearly all actives have a fitted effect of over 15% in size
Procedure, shortened: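 Caspase-3/7 induction was measured by Caspase-Glo 3/7 luminescence (30 min, room temperature) after a 17 hr compound exposure of wild-type HepG2 cells seeded at 2,000 per well and pre-incubated 5 hr.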

[4] = Caspase-3/7 induction in CHO-K1 cells by small molecules, qHTS cell viability counter screen (AID 1346979); also: nearly all actives have a fitted effect of over 35% in size; also: potency is read from the fitted curve at half-maximal effect
Procedure, shortened: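 Cells (CHO-K1, wild type) are plated at 1,500 per well and incubated 5hr. Test compounds in DMSO are then pinned in, followed by 16hr at 37C and 5% CO2. Viability is read by CellTiter-Fluor fluorescence after 1hr.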

[5] = Caspase-3/7 induction in CHO-K1 cells by small molecules, qHTS assay (AID 1346980); also: nearly all actives have a fitted effect of over 15% in size
Procedure, shortened: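 Luminescent Caspase-Glo 3/7 read (30min, room temperature) quantified apoptosis induction. Cells were wild-type CHO-K1, treated with compound for 17hr at 37 C and 5% CO2.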

[6] = Caspase-3/7 induction in HepG2 cells by small molecules, qHTS cell viability counter screen (AID 1346981); also: nearly all actives have a fitted effect of over 30% in size; also: potency is read from the fitted curve at half-maximal effect
Procedure, shortened: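 Fluorescence read-out of live-cell protease activity (CellTiter-Fluor) after 1 hr with reagent. This was measured in the same wells as the caspase-3/7 luminescence, on HepG2 cells exposed to DMSO-dissolved compounds for 16 hr at 37 C.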

[7] = molecular target: Nuclear receptor subfamily 1 group I member 2 (Homo sapiens) (UniProt O75469); experiment: Human pregnane X receptor (PXR) small molecule agonists, qHTS assay (AID 1346982); also: nearly all actives have a fitted effect of over 35% in size; also: potency is read from the fitted curve at half-maximal effect
Sequence of Nuclear receptor subfamily 1 group I member 2 (Homo sapiens) (O75469 whole entry, looked up): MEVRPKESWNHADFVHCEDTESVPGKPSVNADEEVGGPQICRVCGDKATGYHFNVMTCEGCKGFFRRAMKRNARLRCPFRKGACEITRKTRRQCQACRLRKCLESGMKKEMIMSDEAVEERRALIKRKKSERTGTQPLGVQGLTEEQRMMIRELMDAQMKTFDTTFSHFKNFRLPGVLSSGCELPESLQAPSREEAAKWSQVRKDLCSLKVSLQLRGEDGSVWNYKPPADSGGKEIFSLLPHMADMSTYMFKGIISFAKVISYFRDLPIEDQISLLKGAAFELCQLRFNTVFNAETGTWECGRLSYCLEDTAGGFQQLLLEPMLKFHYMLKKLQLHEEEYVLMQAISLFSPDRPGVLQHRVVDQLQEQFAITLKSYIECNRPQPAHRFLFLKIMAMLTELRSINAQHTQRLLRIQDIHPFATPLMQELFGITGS
Procedure, shortened: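 HepG2 PXR-Luc reporter line, 5% charcoal-stripped FBS; 5 hr pre-incubation, compound (DMSO) 24 hr at 37 C/5% CO2; ONE-Glo 30 min RT; luminescence read-out.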

[8] = molecular target: Cytochrome P450 2D6 (Homo sapiens) (UniProt P10635); experiment: Cytochrome P450 Family 2 Subfamily D Member 6 (CYP2D6) small molecule antagonists: luciferase reporter qHTS assay (AID 1671196); also: nearly all actives have a fitted effect of over 50% in size; also: potency is read from the fitted curve at half-maximal effect
Sequence of Cytochrome P450 2D6 (Homo sapiens) (P10635 whole entry, looked up): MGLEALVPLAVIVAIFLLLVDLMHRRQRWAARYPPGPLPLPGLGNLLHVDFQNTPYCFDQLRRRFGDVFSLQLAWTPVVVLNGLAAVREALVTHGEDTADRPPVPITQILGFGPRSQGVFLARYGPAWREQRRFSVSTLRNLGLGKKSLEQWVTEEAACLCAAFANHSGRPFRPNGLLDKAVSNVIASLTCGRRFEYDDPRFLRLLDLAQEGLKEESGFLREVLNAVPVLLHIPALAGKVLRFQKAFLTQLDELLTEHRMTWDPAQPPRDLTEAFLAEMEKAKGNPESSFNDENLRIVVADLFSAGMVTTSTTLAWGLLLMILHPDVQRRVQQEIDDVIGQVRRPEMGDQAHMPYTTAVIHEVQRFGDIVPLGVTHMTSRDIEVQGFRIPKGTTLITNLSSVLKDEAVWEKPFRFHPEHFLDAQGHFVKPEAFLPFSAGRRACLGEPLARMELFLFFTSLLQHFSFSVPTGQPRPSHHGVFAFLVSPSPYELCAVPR
Procedure, shortened: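 Luminogenic proluciferin substrate, CYP2D6 enzyme; 10 min RT preincubation with compound, NADPH regeneration system added, 1 h RT. Stop/detection reagent, 20 min RT, luminescence read (RLU). Signal proportional to CYP activity.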

[9] = molecular target: Cytochrome P450 2C19 (Homo sapiens) (UniProt P33261); experiment: Cytochrome P450 Family 2 Subfamily C Member 19 (CYP2C19) small molecule antagonists: luciferase reporter qHTS assay (AID 1671197); also: nearly all actives have a fitted effect of over 65% in size; also: potency is read from the fitted curve at half-maximal effect
Sequence of Cytochrome P450 2C19 (Homo sapiens) (P33261 whole entry, looked up): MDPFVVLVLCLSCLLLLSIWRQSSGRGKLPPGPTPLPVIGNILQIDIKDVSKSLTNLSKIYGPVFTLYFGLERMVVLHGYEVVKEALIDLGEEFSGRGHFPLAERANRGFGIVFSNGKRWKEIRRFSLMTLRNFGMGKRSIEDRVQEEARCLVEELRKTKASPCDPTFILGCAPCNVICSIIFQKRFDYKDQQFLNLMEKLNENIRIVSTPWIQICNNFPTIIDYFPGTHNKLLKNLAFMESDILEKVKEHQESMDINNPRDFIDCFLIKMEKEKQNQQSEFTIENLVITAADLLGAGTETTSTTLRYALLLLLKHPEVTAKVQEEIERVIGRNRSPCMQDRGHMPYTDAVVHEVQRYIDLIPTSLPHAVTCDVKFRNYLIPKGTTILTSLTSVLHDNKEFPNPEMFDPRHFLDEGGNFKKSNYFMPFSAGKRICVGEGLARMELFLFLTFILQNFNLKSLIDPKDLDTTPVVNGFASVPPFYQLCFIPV
Procedure, shortened: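 Light output is proportional to CYP2C19 activity: proluciferin substrate is converted to luciferin, then detected by a luciferin detection reagent that also stops the 1 h, 37C NADPH-driven reaction. Ketoconazole serves as positive control.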

[10] = molecular target: Cytochrome P450 2C9 (Homo sapiens) (UniProt P11712); experiment: Cytochrome P450 Family 2 Subfamily C Member 9 (CYP2C9) small molecule antagonists: luciferase reporter qHTS assay (AID 1671198); also: nearly all actives have a fitted effect of over 50% in size; also: potency is read from the fitted curve at half-maximal effect
Sequence of Cytochrome P450 2C9 (Homo sapiens) (P11712 whole entry, looked up): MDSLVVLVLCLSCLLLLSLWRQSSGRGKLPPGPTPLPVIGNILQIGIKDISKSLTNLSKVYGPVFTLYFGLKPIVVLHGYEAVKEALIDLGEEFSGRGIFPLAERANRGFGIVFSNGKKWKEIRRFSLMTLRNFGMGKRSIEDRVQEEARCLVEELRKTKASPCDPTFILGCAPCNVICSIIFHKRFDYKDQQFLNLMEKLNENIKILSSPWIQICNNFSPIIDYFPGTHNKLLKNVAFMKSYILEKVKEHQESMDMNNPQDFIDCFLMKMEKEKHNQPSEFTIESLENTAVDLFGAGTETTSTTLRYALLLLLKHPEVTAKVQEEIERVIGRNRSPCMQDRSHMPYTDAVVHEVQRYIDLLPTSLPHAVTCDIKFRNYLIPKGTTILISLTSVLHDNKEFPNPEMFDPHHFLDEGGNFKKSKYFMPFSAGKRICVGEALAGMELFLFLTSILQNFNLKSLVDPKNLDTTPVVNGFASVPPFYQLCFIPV
Procedure, shortened: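 Enzyme-substrate mix preincubated with compound 10 min at room temperature; reaction started with NADPH regeneration solution, 1 h 37C. Luminescent luciferin product read after 20 min detection reagent.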

[11] = molecular target: Cytochrome P450 1A2 (Homo sapiens) (UniProt P05177); experiment: Cytochrome P450 Family 1 Subfamily A Member 2 (CYP1A2) small molecule antagonists: luciferase reporter qHTS assay (AID 1671199); also: nearly all actives have a fitted effect of over 50% in size; also: potency is read from the fitted curve at half-maximal effect
Sequence of Cytochrome P450 1A2 (Homo sapiens) (P05177 whole entry, looked up): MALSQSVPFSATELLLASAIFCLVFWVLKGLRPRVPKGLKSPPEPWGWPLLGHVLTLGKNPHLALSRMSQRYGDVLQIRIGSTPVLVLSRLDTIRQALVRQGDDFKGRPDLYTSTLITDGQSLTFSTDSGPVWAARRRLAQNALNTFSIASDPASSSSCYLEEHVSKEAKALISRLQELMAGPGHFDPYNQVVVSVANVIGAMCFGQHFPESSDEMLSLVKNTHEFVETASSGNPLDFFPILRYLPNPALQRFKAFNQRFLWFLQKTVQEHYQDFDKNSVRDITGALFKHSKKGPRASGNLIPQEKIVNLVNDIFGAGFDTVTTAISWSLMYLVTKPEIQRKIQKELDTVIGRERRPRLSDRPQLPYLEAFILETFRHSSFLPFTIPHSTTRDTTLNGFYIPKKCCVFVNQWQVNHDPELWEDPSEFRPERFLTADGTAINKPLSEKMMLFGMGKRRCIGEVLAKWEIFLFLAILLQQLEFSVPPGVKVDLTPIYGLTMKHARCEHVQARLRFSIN
Procedure, shortened: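 Luminescence readout (relative luminescence units) after luciferin detection reagent, 20 min RT. Preceded by 1 h room-temperature CYP1A2 reaction with NADPH regeneration solution following 10 min compound preincubation with enzyme and proluciferin substrate. Furafylline positive control.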

[12] = molecular target: Voltage-gated inwardly rectifying potassium channel KCNH2 (Homo sapiens) (UniProt Q12809); experiment: Human Ether-a-go-go-Related Gene (hERG) channel small molecule antagonists: fluorescence cell-based qHTS assay (AID 1671200); also: nearly all actives have a fitted effect of over 50% in size; also: potency is read from the fitted curve at half-maximal effect
Sequence of Voltage-gated inwardly rectifying potassium channel KCNH2 (Homo sapiens) (Q12809 whole entry, looked up): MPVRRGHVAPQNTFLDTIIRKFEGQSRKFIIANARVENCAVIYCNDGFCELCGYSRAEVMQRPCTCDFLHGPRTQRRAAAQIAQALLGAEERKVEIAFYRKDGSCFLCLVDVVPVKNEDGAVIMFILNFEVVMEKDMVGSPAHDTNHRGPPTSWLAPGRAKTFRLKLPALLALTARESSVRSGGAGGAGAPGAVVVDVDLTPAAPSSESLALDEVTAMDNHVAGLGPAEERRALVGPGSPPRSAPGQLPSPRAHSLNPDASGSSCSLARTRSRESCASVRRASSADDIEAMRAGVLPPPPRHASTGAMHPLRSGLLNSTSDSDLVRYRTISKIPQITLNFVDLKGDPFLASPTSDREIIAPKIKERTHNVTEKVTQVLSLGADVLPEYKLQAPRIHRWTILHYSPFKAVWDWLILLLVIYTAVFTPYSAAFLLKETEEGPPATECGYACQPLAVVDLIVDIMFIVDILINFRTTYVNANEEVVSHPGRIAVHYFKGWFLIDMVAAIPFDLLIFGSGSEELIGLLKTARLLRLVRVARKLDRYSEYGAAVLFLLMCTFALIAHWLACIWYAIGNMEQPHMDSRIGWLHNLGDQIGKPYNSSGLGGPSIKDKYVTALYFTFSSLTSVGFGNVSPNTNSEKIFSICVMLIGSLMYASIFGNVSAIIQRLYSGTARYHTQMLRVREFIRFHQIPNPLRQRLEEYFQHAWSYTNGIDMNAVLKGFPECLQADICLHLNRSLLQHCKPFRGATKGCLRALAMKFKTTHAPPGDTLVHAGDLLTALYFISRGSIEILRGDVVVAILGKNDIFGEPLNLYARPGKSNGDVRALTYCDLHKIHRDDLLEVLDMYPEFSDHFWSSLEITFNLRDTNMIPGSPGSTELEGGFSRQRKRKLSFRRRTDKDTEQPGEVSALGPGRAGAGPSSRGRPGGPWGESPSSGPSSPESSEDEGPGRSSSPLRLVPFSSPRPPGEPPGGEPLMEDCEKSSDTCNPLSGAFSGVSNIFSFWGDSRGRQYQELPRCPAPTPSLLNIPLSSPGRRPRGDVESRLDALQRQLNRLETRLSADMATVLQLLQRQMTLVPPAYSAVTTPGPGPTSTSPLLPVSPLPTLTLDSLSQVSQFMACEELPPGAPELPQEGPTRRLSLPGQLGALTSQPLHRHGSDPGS
Procedure, shortened: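 Channel function was assessed by thallium flux. Cells seeded the previous day and kept at 37 C took up FluxOR II dye over 1 h in the dark at room temperature, then sat another 10 min before stimulation.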

[13] = molecular target: Cytochrome P450 3A4 (Homo sapiens) (UniProt P08684); experiment: Cytochrome P450 Family 3 Subfamily A Member 4 (CYP3A4) small molecule antagonists: luciferase reporter qHTS assay (AID 1671201)
Sequence of Cytochrome P450 3A4 (Homo sapiens) (P08684 whole entry, looked up): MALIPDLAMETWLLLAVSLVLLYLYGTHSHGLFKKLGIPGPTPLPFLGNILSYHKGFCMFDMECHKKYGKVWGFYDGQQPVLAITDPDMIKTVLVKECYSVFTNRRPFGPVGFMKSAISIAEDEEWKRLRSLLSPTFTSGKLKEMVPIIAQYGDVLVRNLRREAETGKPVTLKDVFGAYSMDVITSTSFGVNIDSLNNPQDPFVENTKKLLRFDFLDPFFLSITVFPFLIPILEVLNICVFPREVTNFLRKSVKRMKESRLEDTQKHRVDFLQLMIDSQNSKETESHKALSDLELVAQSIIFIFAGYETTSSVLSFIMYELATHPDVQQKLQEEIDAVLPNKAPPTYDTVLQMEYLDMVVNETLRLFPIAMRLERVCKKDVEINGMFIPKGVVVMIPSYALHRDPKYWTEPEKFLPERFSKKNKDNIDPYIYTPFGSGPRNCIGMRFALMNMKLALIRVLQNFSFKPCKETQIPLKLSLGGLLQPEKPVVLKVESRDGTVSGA
Procedure, shortened: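 Compounds in DMSO were pin-transferred onto CYP3A4 enzyme-substrate mix and held 10 min at room temperature. NADPH regenerating solution started the reaction for 1 h; luciferin detection reagent stopped it, and luminescence was read after 20 min.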

[14] = molecular target: Nuclear receptor subfamily 1 group I member 2 (Homo sapiens) (UniProt O75469); experiment: CYP3A4 induction through human pregnane X receptor (PXR) by small molecules, qHTS assay (AID 1346984); also: nearly all actives have a fitted effect of over 40% in size
Procedure, shortened: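 HepG2-derived DPX-2 line carrying PXR plus a CYP3A4-promoter luciferase reporter; cells plated 5 hr, compound-exposed 24 hr at 37C. CYP3A4 activity probed with 3uM (final) Luciferin-IPA for 3hr, then luciferase read after One-Glo.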

[15] = molecular target: Nuclear receptor subfamily 1 group I member 2 (Homo sapiens) (UniProt O75469); experiment: Human pregnane X receptor (PXR) activation by small molecules, qHTS assay (AID 1346985); also: nearly all actives have a fitted effect of over 40% in size
Procedure, shortened: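 DPX-2 cells (HepG2 co-transfected with a PXR response element and a CYP3A4-promoter luciferase construct) were seeded at 2,000 per well, rested 5 hr at 37C, then exposed to DMSO-dissolved compounds for 24 hr. Activation was read as luciferase luminescence.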

[16] = molecular target: Nuclear receptor subfamily 1 group I member 2 (Rattus norvegicus) (UniProt Q9R1A7); experiment: Rat pregnane X receptor (rPXR) activation by small molecules, qHTS assay (AID 1346983); settings: rPXR luciferase reporter cells, One-Glo luminescence, 24 h; max activation: active compounds read high; also: nearly all actives have a fitted effect of over 20% in size
Sequence of Nuclear receptor subfamily 1 group I member 2 (Rattus norvegicus) (Q9R1A7 whole entry, looked up): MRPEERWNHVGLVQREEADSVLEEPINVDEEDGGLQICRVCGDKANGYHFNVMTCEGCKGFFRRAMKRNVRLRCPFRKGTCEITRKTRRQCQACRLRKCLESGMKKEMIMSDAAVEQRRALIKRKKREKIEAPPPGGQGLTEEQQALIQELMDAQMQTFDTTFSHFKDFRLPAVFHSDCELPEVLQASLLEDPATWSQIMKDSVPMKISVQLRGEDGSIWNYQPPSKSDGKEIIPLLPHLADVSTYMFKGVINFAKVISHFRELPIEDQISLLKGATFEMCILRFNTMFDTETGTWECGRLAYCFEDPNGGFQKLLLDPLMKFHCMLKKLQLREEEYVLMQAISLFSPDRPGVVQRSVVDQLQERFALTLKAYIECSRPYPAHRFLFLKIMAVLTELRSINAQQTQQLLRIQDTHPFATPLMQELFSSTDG
Procedure, shortened: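 Luminescent readout (One-Glo luciferase, 30 min room temperature) followed 24 hr compound treatment at 37 C of rPXR cells plated 2,000 per well and preincubated 5hr; qHTS format with compounds delivered in DMSO.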
% is scaled to controls: 0 for no effect and ±100 for the full control effect.

C[Si]1(C)O[Si](C)(C)O[Si](C)(C)O1
inactive: Potency [1] | Potency [2] | Potency [3] | Potency [4] | outcome [5] | Potency [6] | Potency [7] | Potency [8] | Potency [9] | Potency [10] | Potency [11] | Potency [12] | Potency [13]

CCCOC(=O)c1ccc(C(=O)OCCC)nc1
active: Potency [9] 4.48 µM | Potency [10] 7.1 µM | Potency [11] 11.2 µM
inactive: Potency [1] | Potency [2] | Potency [3] | Potency [4] | outcome [5] | Potency [6] | Potency [7] | Potency [8] | Potency [12] | Potency [13]

O=C(O)Cc1ccc(-c2ccccc2)cc1
inactive: Potency [1] | Potency [2] | Potency [3] | Potency [4] | outcome [5] | Potency [6] | Potency [7] | Potency [14] | Potency [15] | Potency [11] | Potency [12] | Potency [13]

C[N+](C)(C)CCOC(N)=O
active: Potency [1] 3.38 µM
inactive: Potency [2] | Potency [3] | Potency [4] | outcome [5] | Potency [6] | Potency [7] | max activation [16] 0.11% | Potency [14] | Potency [15] | Potency [8] | Potency [10] | Potency [12]

CCOC(=O)[C@@H](C)Oc1ccc(Oc2nc3ccc(Cl)cc3o2)cc1
active: Potency [7] 61.1 µM | Potency [8] 31.7 µM | Potency [9] 79.6 µM | Potency [10] 35.6 µM | Potency [12] 19.5 µM
inactive: Potency [1] | Potency [2] | Potency [3] | Potency [4] | outcome [5] | Potency [6] | Potency [13]

Nc1nccs1
active: Potency [8] 31.7 µM
inactive: Potency [1] | Potency [2] | Potency [3] | Potency [4] | outcome [5] | Potency [6] | Potency [7] | max activation [16] -2.81% | Potency [14] | Potency [15] | Potency [10] | Potency [12] | Potency [13]

O=C(N/N=C/c1ccc([N+](=O)[O-])o1)c1ccc(O)cc1
inactive: Potency [1] | Potency [3] | outcome [5] | Potency [7] | Potency [14] | Potency [15] | Potency [13]
active: Potency [2] 10.6 µM | Potency [4] 23.7 µM | Potency [6] 29.8 µM

CCCCN(CCCC)C(=S)SSC(=S)N(CCCC)CCCC
active: Potency [4] 27 µM | Potency [7] 30.3 µM | Potency [8] 28 µM | Potency [9] 17.7 µM | Potency [10] 2.8 µM
inactive: Potency [1] | Potency [2] | Potency [3] | outcome [5] | Potency [6]

CCC(C(=O)OCCOCCN(CC)CC)c1ccccc1 (stereo not given)
inactive: Potency [1] | Potency [2] | Potency [3] | Potency [4] | outcome [5] | Potency [6] | Potency [7] | Potency [14] | Potency [15] | Potency [9] | Potency [10] | Potency [11] | Potency [12]
